{
  "source": "paper PMC4336329",
  "about": "(PLoS ONE, 2015)",
  "note": "The campaign covered roughly 310,000 compounds. About 14,000 (4.5%) showed an effect of 50% or more. The effect is printed as a negative number. Shown is part of a subset that was picked to be rich in strong results.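 Also: peak tail current of the secondary pulse compared with the same well before compound.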",
  "data": [
    {"molecular_target": "human ether-à-go-go-related gene (hERG) potassium channel (human, UniProt Q12809)", "sequence (Q12809 whole entry, looked up)": "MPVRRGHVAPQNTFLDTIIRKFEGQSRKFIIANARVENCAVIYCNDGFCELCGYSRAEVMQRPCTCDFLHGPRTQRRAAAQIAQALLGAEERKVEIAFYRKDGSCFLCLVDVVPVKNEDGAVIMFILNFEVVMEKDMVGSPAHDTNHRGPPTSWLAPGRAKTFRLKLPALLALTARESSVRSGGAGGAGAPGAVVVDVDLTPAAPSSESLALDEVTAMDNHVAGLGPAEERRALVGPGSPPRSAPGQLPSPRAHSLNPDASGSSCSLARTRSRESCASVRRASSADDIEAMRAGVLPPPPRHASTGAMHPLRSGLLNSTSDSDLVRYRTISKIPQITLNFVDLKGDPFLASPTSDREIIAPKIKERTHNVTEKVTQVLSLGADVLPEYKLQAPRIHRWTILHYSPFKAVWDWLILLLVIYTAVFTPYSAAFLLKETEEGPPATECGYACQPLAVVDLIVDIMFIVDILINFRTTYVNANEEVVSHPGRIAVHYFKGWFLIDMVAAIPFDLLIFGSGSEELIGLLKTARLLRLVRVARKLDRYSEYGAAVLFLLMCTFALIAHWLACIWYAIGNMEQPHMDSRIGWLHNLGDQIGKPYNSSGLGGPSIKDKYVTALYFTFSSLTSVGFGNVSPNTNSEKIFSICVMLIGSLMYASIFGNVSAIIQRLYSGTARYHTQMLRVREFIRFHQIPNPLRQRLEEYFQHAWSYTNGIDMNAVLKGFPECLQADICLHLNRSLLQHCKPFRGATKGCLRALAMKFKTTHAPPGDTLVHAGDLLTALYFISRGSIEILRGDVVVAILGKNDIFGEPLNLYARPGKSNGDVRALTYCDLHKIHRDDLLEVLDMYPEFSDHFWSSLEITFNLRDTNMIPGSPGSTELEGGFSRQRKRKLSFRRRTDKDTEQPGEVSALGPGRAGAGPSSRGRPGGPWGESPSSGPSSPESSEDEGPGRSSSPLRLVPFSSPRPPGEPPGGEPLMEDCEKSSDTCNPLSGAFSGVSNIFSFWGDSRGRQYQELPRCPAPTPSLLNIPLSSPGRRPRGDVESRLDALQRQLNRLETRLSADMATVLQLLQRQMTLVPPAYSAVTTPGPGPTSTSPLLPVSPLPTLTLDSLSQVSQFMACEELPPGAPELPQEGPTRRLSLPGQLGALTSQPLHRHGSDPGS", "assay": "primary screen, population patch clamp on CHO cells stably expressing hERG; higher = less effect of the substance", "units": {"hERG current change (%, negative = inhibition) at 10uM": "%"}, "values": [
      {"smiles": "O=c1c2ccccc2c(C=NCCc2ccccc2)c(O)n1Cc1ccccc1", "hERG current change (%, negative = inhibition) at 10uM": -5.61},
      {"smiles": "C=CCOc1ccccc1CN1CCC(Oc2ccc(C(=O)N3CCCC3)cc2)CC1", "hERG current change (%, negative = inhibition) at 10uM": -41.8},
      {"smiles": "Cc1cccc(N2CCN(C(=O)c3cc4c(=O)[nH]c5ccccc5c4n3C)CC2)c1C", "hERG current change (%, negative = inhibition) at 10uM": 14.6},
      {"smiles": "O=C(NCCNS(=O)(=O)c1ccccc1)N1CCOCC1", "hERG current change (%, negative = inhibition) at 10uM": 18.3},
      {"smiles": "CCc1nnc(NC(=O)CCC(=O)N2CCN(CCOc3ccc(C)cc3)CC2)s1", "hERG current change (%, negative = inhibition) at 10uM": -20.2},
      {"smiles": "CCOC(=O)c1sc2ncnc(NCC(c3cccs3)N(C)C)c2c1C", "note": "(stereo not drawn)", "hERG current change (%, negative = inhibition) at 10uM": 5.57},
      {"smiles": "CCN1CCN(Cc2cc(=O)oc3cc(C)cc(C)c23)CC1", "hERG current change (%, negative = inhibition) at 10uM": -68.1},
      {"smiles": "COc1cccc(OCCOc2ccc(/C=C3\\C(=N)N4N=C(S(C)(=O)=O)SC4=NC3=O)cc2OC)c1", "hERG current change (%, negative = inhibition) at 10uM": 23.4},
      {"smiles": "O=[N+]([O-])c1ccc(CS(=O)(=O)c2ccc(Cl)cc2)cc1", "hERG current change (%, negative = inhibition) at 10uM": -9.81},
      {"smiles": "Cc1sc(/C=C2\\C(=O)ON=C2c2ccccc2)cc1Br", "hERG current change (%, negative = inhibition) at 10uM": 14.8},
      {"smiles": "CC(C)(C)NS(=O)(=O)c1ccc(OCC(=O)NCCC2=CCCCC2)cc1", "hERG current change (%, negative = inhibition) at 10uM": -14.1},
      {"smiles": "Cc1ccc(OS(=O)(=O)c2ccccc2)c(/C=N/N=C2\\NC(=O)C(C)S2)c1", "note": "(stereo not drawn)", "hERG current change (%, negative = inhibition) at 10uM": -0.524},
      {"smiles": "CCC(C)NCCOCCOc1ccc(C)cc1Br.O=C(O)C(=O)O", "note": "(stereo not drawn)", "hERG current change (%, negative = inhibition) at 10uM": -41},
      {"smiles": "N#Cc1ccc(C(=O)Nc2nc3ccccc3[nH]2)cc1", "hERG current change (%, negative = inhibition) at 10uM": 19},
      {"smiles": "CCCC(=O)Nc1ccc(Oc2ccc(NC(=O)CCC)cc2)cc1", "hERG current change (%, negative = inhibition) at 10uM": 2.76},
      {"smiles": "COc1ccc(Nc2nc(N3CCCCC3)c3ccccc3n2)cc1", "hERG current change (%, negative = inhibition) at 10uM": -32.9},
      {"smiles": "CCn1c2ccccc2c2cc(/C=N/n3cnnc3)ccc21", "hERG current change (%, negative = inhibition) at 10uM": -13.4},
      {"smiles": "COc1ccc(N2CCCC2)c(NC(=O)c2ccc([N+](=O)[O-])o2)c1", "hERG current change (%, negative = inhibition) at 10uM": 14},
      {"smiles": "COc1ccc(CNC(=O)c2cc3c(=O)n4cccc(C)c4nc3n(CC3CCCO3)c2=N)cc1", "note": "(stereo not drawn)", "hERG current change (%, negative = inhibition) at 10uM": -77.2},
      {"smiles": "Cc1cc(C)n(-c2ccc(F)cc2CN2CCN(Cc3ccccc3)C(CCO)C2)n1", "note": "(stereo not drawn)", "hERG current change (%, negative = inhibition) at 10uM": -37.2},
      {"smiles": "O=C(COC(=O)c1ccco1)NC(c1ccccc1)c1ccccc1", "hERG current change (%, negative = inhibition) at 10uM": 3.56},
      {"smiles": "CN1CC(C(=O)c2ccc([N+](=O)[O-])cc2)C(c2ccc(Cl)cc2)C1", "note": "(stereo not drawn)", "hERG current change (%, negative = inhibition) at 10uM": -75.6},
      {"smiles": "CC1CCN(C(=O)C(C)c2ccc([N+](=O)[O-])cc2)CC1", "note": "(stereo not drawn)", "hERG current change (%, negative = inhibition) at 10uM": -3.41},
      {"smiles": "Cc1cc(C)cc(NC(=O)C2CCC(CNC(=O)[C@@H]3Cc4ccccc4CN3)CC2)c1", "note": "(stereo partly drawn)", "hERG current change (%, negative = inhibition) at 10uM": 0.322},
      {"smiles": "O=C(COc1cccc(C(F)(F)F)c1)Nc1cccnc1", "hERG current change (%, negative = inhibition) at 10uM": 4.03},
      {"smiles": "COCC(C)n1c(SCC(=O)Nc2oc(C)c3c(C)n[nH]c(=O)c23)nc2ccccc2c1=O", "note": "(stereo not drawn)", "hERG current change (%, negative = inhibition) at 10uM": 6.9},
      {"smiles": "COc1cccc(C(=O)NNC(=O)C2CCCO2)c1", "note": "(stereo not drawn)", "hERG current change (%, negative = inhibition) at 10uM": 15.3},
      {"smiles": "CC(=O)O.Cc1nc2nc(CSc3nnc(C)s3)cc(=O)n2[nH]1", "hERG current change (%, negative = inhibition) at 10uM": 13.9},
      {"smiles": "COc1ccc(C(C)n2c(C)c3c(C)nnc(C)c3c2C)cc1", "note": "(stereo not drawn)", "hERG current change (%, negative = inhibition) at 10uM": -57.9},
      {"smiles": "CCOc1ccc(C(=O)CC(=O)C(=O)NCCc2ccc(OC)c(OC)c2)cc1", "hERG current change (%, negative = inhibition) at 10uM": -10},
      {"smiles": "O=[N+]([O-])c1ccc(-c2cnc(NO)nc2)cc1", "hERG current change (%, negative = inhibition) at 10uM": -28},
      {"smiles": "C=CCc1ccc(OCC(O)CN2CCN(c3ccccc3)CC2)c(OC)c1.Cl", "note": "(stereo not drawn)", "hERG current change (%, negative = inhibition) at 10uM": -70.3},
      {"smiles": "COc1ccc2c(c1)[C@H]1[C@H](CO2)[C@H](c2ccccc2)[C@]2(C)C(=O)N(CC3CCCO3)CC(=O)N12", "note": "(stereo partly drawn)", "hERG current change (%, negative = inhibition) at 10uM": -2.94},
      {"smiles": "CS(=O)(=O)N(CC(=O)N1CCN(Cc2ccccc2)CC1)c1ccccc1F", "hERG current change (%, negative = inhibition) at 10uM": -5.93},
      {"smiles": "O=C(c1cc(=O)c2cc(Cl)ccc2o1)N1CCN(Cc2ccccc2)CC1", "hERG current change (%, negative = inhibition) at 10uM": -70.8},
      {"smiles": "O=C(NCC(c1ccco1)N1CCCC1)c1cc2cc(Cl)ccc2o1", "note": "(stereo not drawn)", "hERG current change (%, negative = inhibition) at 10uM": -67.7},
      {"smiles": "COc1ccccc1-n1cnnc1SCc1csc(-c2ccccc2)n1", "hERG current change (%, negative = inhibition) at 10uM": -20.9},
      {"smiles": "CSCC(C)N1CCC(n2nccc2NC(=O)c2ccc3c(c2)OCO3)CC1", "note": "(stereo not drawn)", "hERG current change (%, negative = inhibition) at 10uM": -2.95},
      {"smiles": "CCCn1c(SCC(=O)N2CCN(c3ccccc3)CC2)nc2ccccc2c1=O", "hERG current change (%, negative = inhibition) at 10uM": -56.7},
      {"smiles": "Cn1c(=O)[nH]c(=O)c2c1nc(Br)n2Cc1cccc(Br)c1", "hERG current change (%, negative = inhibition) at 10uM": 15.1},
      {"smiles": "CCn1c(=O)n(CC)c2cc(NC(=O)CSc3ccc([N+](=O)[O-])cn3)ccc21", "hERG current change (%, negative = inhibition) at 10uM": -5.04},
      {"smiles": "COc1ccc(NC(=O)c2csc3c2CCCCC3)c(OC)c1", "hERG current change (%, negative = inhibition) at 10uM": -6.93}
    ]}
  ]
}
